# Inconclusive results are not listed. Calls of active or inactive are those of the source. Rule for the calls: active = hit-call score of the fitted dose curve at least 0.9, where 1 is the maximum; inconclusive = response in the unintended direction; inactive = score below 0.9.
# Target: rat Thyrotropin Releasing Hormone Receptor (TRH), Trhr (gene 25570) (UniProt Q01717)
# Test: NVS_GPCR_rTRH: NovaScreen (NVS) G Protein-Coupled Receptor Assay for rat Thyrotropin Releasing Hormone Receptor (TRH) (AID 2283329);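 note: hit means lower bound tracer signal versus DMSO baseline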
# Protocol: NVS_GPCR_rTRH is a biochemical, single-readout assay that uses extracted gene-proteins from Rat forebrain membranes in a tissue-based cell-free assay. Measurements were taken 4 hours after chemical dosing in a 48-well plate.NVS_GPCR_rTRH is one of one assay component(s) measured or calculated from the NVS_GPCR_rTRH assay. It is designed to make measurements of radioligand binding, a form of binding reporter, as detected with scintillation counting signals by Filter-based radiodetection technology.Data from the assay component NVS_GPCR_rTRH was analyzed into 1 assay endpoint. This assay endpoint, NVS_GPCR_rTRH, was analyzed in the positive analysis fitting direction relative to DMSO as the negative control and baseline of activity. Using a type of binding reporter, loss-of-signal activity can be used to understand changes in the binding as they relate to the gene Trhr. Furthermore, this assay endpoint can be referred to as a primary readout, because the performed assay has only produced 1 assay endpoint. To generalize the intended target to other relatable targets, this assay endpoint is annotated to the gpcr intended target family, where the subfamily is rhodopsin-like receptor.
# Binding assays used specific radioligands (tritiated, iodinated) with non-radioactive competitive displacement ligands in agonist or antagonist protocols (as indicated) and various reference compounds and inhibitors to titrate specific binding to receptors and transporters. Most enzyme assays (CYPs, kinases, phosphatases, proteases, HDACs) used recombinant protein and specific substrates (fluorescence mostly, some colorimetric and radioactive) and inhibitors, followed by a biochemical separation of substrate and product. All assays for the biochemical HTS were initially run in duplicate at a single concentration (10 uM for CYP450 assays and 25 uM for all others). […] Each assay was run with positive and negative controls, and concurrent controls on every plate. The follow-up (secondary) screen tested active chemical-pairs in concentration series, as well as a few additional assays not tested in the primary screen, some selected negative inactives, and several cases re-run in the concentration series for confirmatory purposes.
# Sequence of rat Thyrotropin Releasing Hormone Receptor (TRH), Trhr (gene 25570) (Q01717 whole entry, looked up): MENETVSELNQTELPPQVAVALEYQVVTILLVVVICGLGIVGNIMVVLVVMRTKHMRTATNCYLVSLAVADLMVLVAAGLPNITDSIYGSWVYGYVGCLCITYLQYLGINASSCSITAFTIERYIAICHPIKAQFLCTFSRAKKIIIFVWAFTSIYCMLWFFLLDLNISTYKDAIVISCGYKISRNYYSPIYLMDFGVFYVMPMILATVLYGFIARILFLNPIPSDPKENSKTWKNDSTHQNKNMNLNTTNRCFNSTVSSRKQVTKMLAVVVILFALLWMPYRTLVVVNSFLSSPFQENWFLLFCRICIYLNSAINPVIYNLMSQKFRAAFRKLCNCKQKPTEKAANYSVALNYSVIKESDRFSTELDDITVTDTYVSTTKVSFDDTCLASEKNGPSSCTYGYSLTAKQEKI
row,Structure (SMILES),outcome
1,O=C(CCl)Nc1ccccc1,inactive
2,COc1ccccc1N,inactive
3,O=C(CBr)c1ccc(O)cc1,inactive
4,COc1nn(C(=O)NS(=O)(=O)c2ccccc2OC(F)(F)F)c(=O)n1C,inactive
5,N#CCC#N,inactive
6,N#CCCC(Br)(C#N)CBr (configuration not stated),inactive
7,CCOCn1c(-c2ccc(Cl)cc2)c(C#N)c(Br)c1C(F)(F)F,inactive
8,CN(N=O)C(N)=O,inactive
9,O=c1[nH]c(=O)n(Cl)c(=O)n1Cl,inactive
10,CNC(=O)O/N=C/C(C)(C)S(C)(=O)=O,inactive
11,O=c1nc(O)n(Cl)c(=O)n1Cl,inactive
12,CC(=Cc1ccccc1)[N+](=O)[O-],inactive
13,CC(O)(CS(=O)(=O)c1ccc(F)cc1)C(=O)Nc1ccc(C#N)c(C(F)(F)F)c1 (configuration not stated),inactive
14,CC(C)N(C(=O)CCl)c1ccccc1,inactive
15,CCC[CH2][Sn]([Cl])([Cl])[CH2]CCC,inactive
16,O=[N+]([O-])c1ccc(Cl)c([N+](=O)[O-])c1,inactive
17,O=S1(=O)OC(c2cc(Br)c(O)c(Br)c2)(c2cc(Br)c(O)c(Br)c2)c2ccccc21,inactive

# Source: PubChem BioAssay (EPA / NIEHS)
